This is an account of results in PubChem BioAssay AID463193 (University of Pittsburgh Molecular Library Screening Center, 2010).

Screen size: about 190,000 compounds; about 1,900 (1%) were called active.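 The calls were made as follows: active = percentage of spot-positive cells more than 3 SD above its plate mean, without a fluorescence outlier flag or 80% toxicity; inconclusive = no clear call, values can overlap the other calls; inactive = the rest.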 The entries come from a sample that favours actives as a whole.

A short description of the assay: GFP-LC3 puncta formation changes – imaging, high-content, MEF GFP-LC3, primary screen (AID 463193).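 As to % cells with GFP-LC3 spots: spot-positive cell cutoff set from DMSO-treated cells.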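 As to toxicity: cell loss after 18 h compound exposure.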 To be noted: autophagy, at 10 µM; % cells with GFP-LC3 spots: stronger effect = higher value; toxicity: measured here: cell loss, nuclei count.
On to `Cc1ccc(C2CC(c3cccc(C)c3)n3nc(N)nc3N2)cc1` (configuration not stated), for which the % cells with GFP-LC3 spots is 4.2% (inactive) and the toxicity worked out at 10.4%.
For `COc1cccc(NC(=O)C(C)Oc2ccccc2)c1` (configuration not stated), the % cells with GFP-LC3 spots was 5.6% (inactive) and the toxicity is 4.79%.
For `O=C(Nc1cccc(F)c1)c1ccc(S(=O)(=O)N2CCCC2)cc1` the same measures were 2.96% (inactive) and -0.834%.
The like results for `CCOC(=O)N1CCN(C(=O)CSc2nc(C)nc3c2c(=O)n(C)c(=O)n3C)CC1` were, in that order, 12.3% (inactive) and 3.6%.
`CCN1C(=O)/C(=C\N2CCOCC2)SC1=S`: the % cells with GFP-LC3 spots was 5.71% (inactive) and the toxicity worked out at -3.29%.
For `O=C(CCn1c(SCC(=O)c2ccccc2)nc2ccccc2c1=O)NCc1ccc(F)cc1` the same measures were 5.36% (inactive) and 4.33%.
The like results for `CCN1C(=O)/C(=c2\s/c(=C3\Sc4ccccc4N3C)c(=O)n2C)N(C)C1=S` were, in that order, 1.17% (inactive) and 19.3%.
The like results for `Cc1ncoc1C(=O)NCCC(c1ccccc1)c1ccccc1` were, in that order, 18% (inactive) and 11.5%.
Regarding `COc1ccc(N2CCN(C(c3cc4ccc(C)cc4[nH]c3=O)c3nnnn3C3CCCC3)CC2)cc1` (configuration not stated), the % cells with GFP-LC3 spots is 5.85% (inactive) and the toxicity is -3.74%.
The like results for `CC1(C)CC(=O)c2ccc(O)cc2O1` were, in that order, 1.01% (inactive) and 7.65%.
The like results for `O=C(CN1C(=O)/C(=C/c2ccccc2F)Sc2ccccc21)NCc1cccnc1` were, in that order, 0.409% (inactive) and -0.091%.
For `Cc1cccc(N(C(=O)Cc2cccs2)C(C(=O)NCc2ccco2)c2ccncc2)c1` (configuration not stated) the same measures were 0.45% (inactive) and 4.04%.
For `CCC(CC)NC(=O)CSc1nnc(-c2c[nH]c3ccccc23)o1`, the % cells with GFP-LC3 spots is 15.7% (inactive) and the toxicity worked out at 28.2%.
For `O=C(c1cccc([N+](=O)[O-])c1)N1CCN(C(=O)c2ccco2)CC1` the same measures were 0.295% (inactive) and 7.8%.
Regarding `CCN1C(=O)/C(=C2/Sc3ccccc3N2CCCS(=O)(=O)O)SC1=S`, the % cells with GFP-LC3 spots was 1.02% (inactive) and the toxicity came to -10.6%.
For `NC(=O)c1ccc(CN2CCC(Cc3ccccc3)CC2)cc1` the same measures were 4.13% (inactive) and 31.8%.
The like results for `C=CCNC(=O)CC12CC3CC(C1)CC(CC(=O)NCC=C)(C3)C2` were, in that order, 23% (inactive) and 16.8%.
For `CCN(CC)S(=O)(=O)c1ccc(Cl)c(C(=O)NC(C)C(c2cccs2)N2CCCC2)c1` (configuration not stated) the same measures were 1.61% (inactive) and 7.32%.
`COc1cccc(Cn2cnc3c([N+](=O)[O-])c(C)c(C)cc32)c1`: the % cells with GFP-LC3 spots was 6.93% (active) and the toxicity worked out at -2.05%.
Take `C=CCNC(=O)CCCOc1cccc(C)c1`: the % cells with GFP-LC3 spots was 10.7% (inactive) and the toxicity was 16.1%.
For `CCOC(=O)c1sc(NC(=O)CSc2nc(O)c(Cc3ccccc3)c(=O)[nH]2)nc1C` the same measures were 4.28% (inactive) and -1.5%.
For `O=C(Nc1ccccc1C(=O)N1CCCCCC1)c1ccccc1Cl` the same measures were 43.8% (active) and -8.81%.
The like results for `Cc1ccccc1OCC(=O)Nc1nc(C)c(C(=O)N(C)C)s1` were, in that order, 28.3% (inactive) and -9.79%.
Take `COc1ccc(CC(=O)Nc2ccc(C(=O)NC(C)(C)C)cc2)cc1`: the % cells with GFP-LC3 spots was 6.06% (inactive) and the toxicity is -0.0115%.
For the molecule `CCC(=O)/C=C1\Sc2ccccc2N1CC`, the % cells with GFP-LC3 spots was 7.46% (inactive) and the toxicity is -11.3%.
In the case of `COCCN(CCOC)C(=S)Nc1ccccc1Cl`, the % cells with GFP-LC3 spots was 8.84% (inactive) and the toxicity was -8.3%.
The like results for `Cc1ccc2nc(SCc3nnc(-c4ccccc4[N+](=O)[O-])o3)c(C#N)cc2c1` were, in that order, 85.6% (active) and 21.6%.
The like results for `CCCC(=O)NC(=S)Nc1ccc(CN2CCOCC2)cc1` were, in that order, 10.3% (inactive) and -3.3%.
`CC(=O)N/C(=C/c1ccc(Cl)cc1)C(=O)NCCc1c[nH]c2ccccc12`: the % cells with GFP-LC3 spots was 1.94% (inactive) and the toxicity stood at -16.7%.
The like results for `CN(c1ccc2nc3ccccc3c(=O)n2n1)C1CCCCC1` were, in that order, 14.8% (inactive) and 11.6%.
For the molecule `CCc1nc2ccccc2c(C(=O)NCc2ccc(OC)cc2)c1C`, the % cells with GFP-LC3 spots is 2.64% (inactive) and the toxicity was -18.8%.
For `Nc1[nH]c(=S)nc2nc(-c3ccccc3)c(-c3ccccc3)nc12` the same measures were 14.2% (inactive) and 22.7%.
Turning to `COc1ccc(CN2CCCC(C(=O)c3ccc(Cl)cc3)C2)cc1Cn1cncn1` (configuration not stated), the % cells with GFP-LC3 spots is 0.149% (inactive) and the toxicity was -9.01%.
With `CC(=O)n1c(C=Nc2ccccc2)c(O)c2ccccc21`, the % cells with GFP-LC3 spots was 6.01% (inactive) and the toxicity was -16%.
The like results for `CCOCCCNC(=O)C(NC(=O)c1ccc(=O)[nH]c1)c1ccc(Cl)cc1` (configuration not stated) were, in that order, 28% (active) and 44.6%.
For `COc1cccc(NC(=S)N(CCc2c(C)[nH]c3ccccc23)Cc2ccco2)c1` the same measures were 9.78% (inactive) and 16.6%.
For `Cc1ccc(NC(=O)CN(C)Cc2ccc(F)cc2)c([N+](=O)[O-])c1` the same measures were 5.2% (inactive) and 3.98%.
As for `CCCCN(CC(=O)NC(C)(C)C)C(=O)C(=O)Nc1ccc2c(c1)OCCO2`, the % cells with GFP-LC3 spots is 0.957% (inactive) and the toxicity worked out at 5.19%.
For `CCc1ccc2c(c1)cc(CN(C(=S)Nc1ccccc1Cl)C1CC1)c1nnnn12` the same measures were 19.7% (active) and 11.8%.
For `CC(C)(C)NC(=O)CN(C(=O)c1ccc(Cl)nc1)c1cccc2ccccc12` the same measures were 0.133% (inactive) and -8.05%.
The like results for `CCCOC(=O)c1[nH]c2c(c1C)C(=O)CC(c1cc(OC)c(OC)c(OC)c1)C2` (configuration not stated) were, in that order, 12.1% (inactive) and 15.9%.
Consider `Cc1ccc(-n2c(C)cc(/C=N/Nc3ccc([N+](=O)[O-])cn3)c2C)c(C)c1`, for which the % cells with GFP-LC3 spots was 52% (active) and the toxicity amounted to -31.7%.
The like results for `COc1ccc2c(c1)CCc1c(C(=O)N3CCc4ccccc4C3)noc1-2` were, in that order, 1.3% (inactive) and 5.85%.
For `COCCNC(=O)Cn1cc2c(n1)CCCCC2` the same measures were 4.61% (inactive) and -6.66%.
Turning to `COc1cc(OC)c(C(=O)Nc2ccccc2-c2ccccc2)cc1OC`, the % cells with GFP-LC3 spots was 7.38% (inactive) and the toxicity is -2.46%.
For `Cc1nn(CC(=O)Nc2ccc(N(C)C)cc2)c(C)c1[N+](=O)[O-]` the same measures were 8.73% (inactive) and -12.8%.
Take `COc1cccc(CN(C)CC(=O)Nc2sc3c(c2C#N)CCC3)c1`: the % cells with GFP-LC3 spots is 6.72% (inactive) and the toxicity was -31.4%.
The like results for `COc1ccc(-c2csc(Nc3ccc(O)cc3)n2)cc1` were, in that order, 16.2% (active) and 17.3%.
The like results for `CCOc1cccc(OCCCOc2cccc3cccnc23)c1` were, in that order, 3.63% (inactive) and -4.48%.
For the molecule `CN(C)C(=O)c1nc2ccc(Cl)cn2c1CN1CCN(c2ncccn2)CC1`, the % cells with GFP-LC3 spots is 2.1% (inactive) and the toxicity was determined as -12.9%.
The like results for `C=CCNC(=O)CCCC(=O)NCC=C` were, in that order, 17.9% (active) and 1.29%.
For `O=C(CN1C(=O)NC2(CCCC2)C1=O)NCC1CCCO1` (configuration not stated) the same measures were 11.1% (inactive) and 7.52%.
For `Fc1ccc2nc(-c3ccccc3)nc(SCc3nnc(-c4ccccc4)o3)c2c1` the same measures were 4.88% (inactive) and 16.1%.
Consider `O=C(c1ccc2ccccc2n1)N1CCN(c2ccccc2Cl)CC1`, for which the % cells with GFP-LC3 spots was 4.83% (inactive) and the toxicity was -5.94%.
For `CN=c1scc(-c2cc(OC)ccc2OC)n1/N=C/c1c(C)[nH]c2ccccc12`, the % cells with GFP-LC3 spots is 8.49% (inactive) and the toxicity was 3.61%.
The like results for `Cc1cc(C(=O)N/N=C/c2cc([N+](=O)[O-])cc(C)c2O)n[nH]1` were, in that order, 6.01% (inactive) and 8.83%.
The like results for `COc1ccc(C2CC(c3ccc(Cl)cc3Cl)Nc3nc(N)nn32)cc1OC` (configuration not stated) were, in that order, 14.3% (active) and 1.79%.
As for `O=C(NCCc1c[nH]c2ccccc12)C(=O)NCC1CCCO1` (configuration not stated), the % cells with GFP-LC3 spots is 2.06% (inactive) and the toxicity is 4.43%.
For `CSc1nc2ccccc2cc1/C=C(\C#N)c1ccc(Cl)cc1Cl` the same measures were 26.9% (active) and 3.92%.
As to `Clc1ccc(CN2CCN(/N=C/c3cccnc3)CC2)cc1`, the % cells with GFP-LC3 spots is 0.128% (inactive) and the toxicity is -10.7%.
For `COc1ccc([C@H]2[C@H](C(C)=O)N3N=Cc4ccccc4C3C23C(=O)OC(C)(C)OC3=O)cc1` (some centres not stated) the same measures were 3.81% (inactive) and -2.15%.
For the molecule `CCN1C(=O)/C(=C2/Sc3ccc(OC)cc3N2C)SC1=Nc1ccc(C)cc1`, the % cells with GFP-LC3 spots is 24.8% (active) and the toxicity stood at -15%.
The like results for `Cc1nn(C)c(Oc2ccccc2)c1[N+](=O)[O-]` were, in that order, 2.75% (inactive) and -3.54%.
For the molecule `CCCc1[nH]nc2c1C(c1c(C)nn(-c3ccccc3)c1Cl)C(C#N)=C(N)O2` (configuration not stated), the % cells with GFP-LC3 spots was 16.1% (inactive) and the toxicity is 24.7%.
Take `CCN1/C(=C/c2ccc3ccc(C)cc3[n+]2CC)Sc2ccccc21`: the % cells with GFP-LC3 spots is 42.4% (active) and the toxicity is 14.3%.
For `C=CCOc1c(Br)cc(/C=N\n2nnnc2N)cc1OC` the same measures were 6.77% (inactive) and 29%.
Regarding `CCN(CC)C(=O)CSc1nnc(C2CCCCC2)o1`, the % cells with GFP-LC3 spots was 4.79% (inactive) and the toxicity stood at -0.426%.
For `Cc1cccc(Cn2cnc3c(N)c(C)c(C)cc32)c1` the same measures were 1.71% (inactive) and 1.99%.
The like results for `Cc1cccc2cc3c(N)c(C(=O)N4CCCc5ccccc54)sc3nc12` were, in that order, 34.9% (active) and 33.8%.
In the case of `CCc1nnc(NS(=O)(=O)c2ccc(NS(=O)(=O)c3ccccc3)cc2)s1`, the % cells with GFP-LC3 spots was 1.63% (inactive) and the toxicity is 20.8%.
For the molecule `O=c1nc2s/c(=C\c3ccco3)c(=O)n2nc1Cc1ccccc1`, the % cells with GFP-LC3 spots is 1.32% (inactive) and the toxicity came out at -3.5%.
The like results for `COc1ccc(CC(=O)N2N=C(C)CC2(O)C(F)(F)F)cc1` (configuration not stated) were, in that order, 1.78% (inactive) and 0.121%.
The like results for `COc1ccc(OC)c(N=Cc2c(O)[nH]c3ccccc23)c1` were, in that order, 30.3% (active) and 10.8%.
For the molecule `Cc1ccc(Cl)cc1N1CCN(C(=O)c2cccc3c(=O)c(C)c(-c4ccccc4)oc23)CC1`, the % cells with GFP-LC3 spots is 3.68% (inactive) and the toxicity was determined as 9.69%.
The like results for `Cc1ccc(CC(=O)Nc2ccc(OC(F)F)c(Cl)c2)cc1C` were, in that order, 6.36% (inactive) and -11.9%.
Regarding `O=C(N/N=C/c1ccc(Br)o1)c1cncc(Br)c1`, the % cells with GFP-LC3 spots is 33.5% (inactive) and the toxicity was -0.407%.
The like results for `CCOc1ccccc1C(=O)NCc1ccco1` were, in that order, 3.98% (inactive) and -2.98%.
On to `CC(Nc1nc(N2CCOCC2)nc2ccccc12)c1ccccc1` (configuration not stated), for which the % cells with GFP-LC3 spots was 0.846% (inactive) and the toxicity was determined as 11.2%.
For `O=C(CN(c1ccccc1)S(=O)(=O)c1ccc(Cl)cc1)Nc1ccccc1C(=O)N1CCCC1`, the % cells with GFP-LC3 spots was 9.32% (inactive) and the toxicity is 0.638%.
The like results for `CCCN1CC=C2C(C#N)=C(N)C(C#N)(C#N)C(c3cc(OC)ccc3OC)C2C1` (configuration not stated) were, in that order, 99.7% (active) and 9.7%.
In the case of `CCN1C(=O)/C(=C\N2CCN(c3ccccc3)CC2)SC1=S`, the % cells with GFP-LC3 spots was 1.26% (inactive) and the toxicity is -4.66%.
